Structures are written as SMILES. Inconclusive results are not listed. Calls of active or inactive are those of the source.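 The calls were made as follows, unless noted: active = response below a set limit, under 55% cells CD8-positive and vesicle-bound, and CD8 cells' 90th-percentile brightness under 279; inactive = the rest.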

A short description of test [1]: yeast TOR pathway RPL19A-GFP modulators, primary screen, cell-based, S. cerevisiae, multiplex flow cytometry (AID 1862; in the data active = percent of DMSO control GFP below about 86%;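 also: lower values mimic rapamycin by blocking the RPL19A rise seen in DMSO cells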). The settings on record: S. cerevisiae RPL19A-GFP strain, flow cytometry fluorescence, 3 h; at 10 µM; stronger effect = lower value. On the technique in general: A flow cytometer gives signals particle by particle.
The nature of test [2]: modulators of MEP2-GFP levels in yeast, primary screen, S. cerevisiae, multiplex flow cytometry (AID 1867;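 active = GFP response, as percent of the DMSO control, above the screen-wide mean plus 3 SD, about 139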;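 also: median GFP channel fluorescence of barcode-gated MEP2-GFP cells measured by flow cytometry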). The settings on record: S. cerevisiae MEP2-GFP strain, 3 h, at 10 µM, stronger effect = higher value, 100% means same as DMSO wells.
Test [3] in a line: modulators of CIT2-GFP expression in yeast, primary screen, S. cerevisiae, GFP fusion, multiplex flow cytometry (AID 1870;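 active = percent response above a set limit, the screen-wide mean plus 3 SD, cut at about 130% in these data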;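 also: barcoded CIT2-GFP strain pooled with four other GFP strains with rapamycin as positive control; median GFP fluorescence per well over plate mean of DMSO wells so 100% = DMSO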). As to conditions: 3 h, at 10 µM, stronger effect = higher value.
Test [4] is described as follows: modulators of LAP4-GFP expression in yeast, primary screen, S. cerevisiae, multiplex flow cytometry (AID 1873;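 active = GFP signal, as percent of the solvent control, above the screen mean plus 3 SD, about 149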). As to conditions: 3 h, at 10 µM, stronger effect = higher value.
The nature of test [5]: modulators of AGP1-GFP expression in yeast TOR pathway, primary screen, cell-based, multiplex flow cytometry, S. cerevisiae (AID 1887;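 active = GFP signal above the screen-wide mean plus 3 SD, that is over about 124.5% of the solvent control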;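 also: AGP1-GFP fusion strain of S. cerevisiae within a five-strain barcoded multiplex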). The settings on record: 3 h, at 10 µM, stronger effect = higher value.
Test [6] in a line: inhibitors of CD8+ T cell-vesicle binding, pilot screen, LFA-1/ICAM-1 modulator project, MLPCN validation set, flow cytometry (AID 2523).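 As to vesicle binding response: mean PE anti-B7-1 fluorescence of CD8+ cells relative to row control; 100% = QL9-loaded vesicles with DMSO vehicle in the same plate row.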 The settings on record: 2C mouse CD8+ T cells, at 7 µM, stronger effect = lower value; double positive events: measured here: CD8+/vesicle+ event percentage.
Test [7] concerns the target Integrin beta-1 (Homo sapiens) + Integrin alpha-4 (Homo sapiens) (UniProt P13612+P05556). As to the kind of experiment: inhibition of HUTS-21 binding to VLA-4, pilot screen, VLA-4 allosteric modulator project, U937 cells, HUTS-21 mAb, flow cytometry, validation set (AID 2674;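 active = inhibition above 50%, about 3 SD of the validation set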;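 also: antibody binding induced by the VLA-4 ligand LDV present at three times its Kd; 0% = LDV ligand with antibody and no compound and 100% = antibody without LDV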). The settings on record: HUTS-21 LIBS mAb binding, at 6.7 µM, stronger effect = higher value, binding induced by LDV ligand.

A short description of test [8]: superoxide lowering in aged yeast cells, pilot screen, validation compound set (AID 2706;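 active = superoxide response below 65% of plate, a cut near 3 SD across the whole screen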;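 also: yeast exposed to compound for one week at 30 degrees C before staining; 100% = mean of all compound wells on the same plate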). As to conditions: S. cerevisiae aging, superoxide DHE fluorescence; at 10 µM; stronger effect = lower value.
Test [9] concerns the target Beta-adrenergic receptor kinase 1 (Homo sapiens) (UniProt P25098). Put plainly: GRK2 binders displacing RNA aptamer, biochemical, validation, human GRK2, bead flow cytometry (AID 488806;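 active = aptamer binding inhibition above 30%, about 3 SD of noise from non-fluorescent compounds; inactive = inhibition at or below 30%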). The settings on record: bead-bound GRK2, FAM-aptamer displacement, at 10 µM, stronger effect = higher value.
Test [10] concerns the target Beta-2 adrenergic receptor (Homo sapiens) (UniProt P07550). Put plainly: beta2AR agonists driving receptor internalization, pilot screen, cell-based, FAP fluorogen, flow cytometry, validation set (AID 504459;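 active = percent response above 42, roughly 3 SD of non-fluorescent test compounds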;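 also: agonist-driven loss of surface beta2AR via internalization measured by FAP dye flow cytometry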). As to conditions: Am2.2-beta2AR cells, FAP surface receptor flow cytometry; at 10 µM; stronger effect = higher value.
Test [11] has as its target AP-2 complex subunit beta (Homo sapiens) (UniProt P63010). As to the kind of experiment: inhibitors of arrestin peptide binding to AP2, pilot screen, biochemical, validation set, GST-AP2 beads, flow cytometry (AID 504541;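 active = inhibition above 54%, about 3 SD of non-fluorescent compounds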;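 also: AP2 carries R879A mutation and is captured from E. coli lysate; bead-bound FITC arrestin peptide fluorescence measuring arrestin peptide binding to AP2; 0% = DMSO wells and 100% = excess unlabeled arrestin peptide control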). As to conditions: FITC arrestin peptide, at 10 µM, stronger effect = higher value, AP2 beta2 appendage fragment, R879A mutant.
Test [12] in a line: yeast V-ATPase proton transport modulators, S. cerevisiae, pHLuorin, HTS validation (AID 504600; in the data active = response above about 15%;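 also: plate controls were DMSO for no effect and reference compound for full effect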). As to conditions: S. cerevisiae pHLuorin cytosolic pH, at 10 µM, stronger effect = higher value.
Test [13] deals with anti-desmoglein-3 scFv antibody binding to human DSG3. Put plainly: inhibitors of anti-DSG3 scFv binding to DSG3, pilot screen, biochemical, validation compound set, bead-based, flow cytometry (AID 588368;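 active = binding below the plate cutoff, the plate median minus 3 SD, with a reading above zero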;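 also: signal is the median channel fluorescence of bead-bound GFP antibody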). As to conditions: Protein G beads, DSG3-Fc, scFv-GFP binding, at 10 µM, stronger effect = lower value.
Test [14] in a line: inhibitors of fungal efflux pumps CDR1, CDR2, MDR1, pilot screen, validation compound set, multiplex, phenotypic (AID 588506;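 active = efflux inhibition above 0.42, the validation set average plus 4 SD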;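 also: Nile Red retained in cells so higher fluorescence means more efflux inhibition; 0 = negative control wells and 1 = enniatin B 25 µM full block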). The settings on record: S. cerevisiae pump-expressing triplex, Nile Red efflux flow cytometry; at 10 µM; stronger effect = higher value; the pumps come from Candida albicans.
Test [15] deals with ATP-binding cassette sub-family B member 6 (Homo sapiens) (UniProt Q9NP58). As to the kind of experiment: ABCB6 transporter inhibitors, pilot screen, K562-ABCB6 cells, flow cytometry, validation set (AID 588550;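 active = inhibition above the screen-wide mean plus 3 SD, about 51%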;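 also: 0% = DMSO wells and 100% = benzethonium chloride 70 µM positive control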). As to conditions: K562-ABCB6 porphyrin accumulation, 1 h, at 10 µM, stronger effect = higher value.
ATP-binding cassette sub-family B member 6 (Homo sapiens), sequence (Q9NP58 whole entry, looked up): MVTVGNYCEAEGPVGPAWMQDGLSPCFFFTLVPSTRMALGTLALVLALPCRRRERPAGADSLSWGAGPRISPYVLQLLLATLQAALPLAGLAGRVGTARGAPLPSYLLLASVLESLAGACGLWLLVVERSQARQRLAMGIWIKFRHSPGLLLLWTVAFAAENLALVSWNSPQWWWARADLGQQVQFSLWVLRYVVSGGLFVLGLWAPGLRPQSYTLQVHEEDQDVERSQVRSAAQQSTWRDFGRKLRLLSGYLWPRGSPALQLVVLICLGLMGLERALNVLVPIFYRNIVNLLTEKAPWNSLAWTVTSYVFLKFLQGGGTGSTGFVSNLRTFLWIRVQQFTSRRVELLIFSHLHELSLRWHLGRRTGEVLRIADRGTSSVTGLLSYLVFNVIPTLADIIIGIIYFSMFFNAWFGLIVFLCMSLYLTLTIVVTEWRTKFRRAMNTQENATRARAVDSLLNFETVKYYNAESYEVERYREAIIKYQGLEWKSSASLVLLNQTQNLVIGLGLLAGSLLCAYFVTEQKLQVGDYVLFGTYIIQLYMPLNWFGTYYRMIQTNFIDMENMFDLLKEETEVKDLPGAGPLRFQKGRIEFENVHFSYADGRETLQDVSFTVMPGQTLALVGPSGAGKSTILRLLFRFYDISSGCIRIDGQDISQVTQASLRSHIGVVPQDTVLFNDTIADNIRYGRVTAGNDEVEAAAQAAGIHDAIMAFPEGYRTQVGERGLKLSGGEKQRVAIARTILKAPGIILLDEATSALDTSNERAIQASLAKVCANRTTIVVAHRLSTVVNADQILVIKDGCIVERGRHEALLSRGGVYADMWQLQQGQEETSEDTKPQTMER
Test [16] can be described thus: promoters of myeloid differentiation in arrested cells, primary screen, cell-based, GFP/MAC1 double positive, flow cytometry, validation set (AID 588685;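 active = differentiation response of at least 50%, scaled between solvent and reference control, from cells with both markers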;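 also: compound exposure lasts four days before antibody staining and flow analysis; 0% = DMSO wells and 100% = 5 µM fulvestrant positive control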). The settings on record: ER-HoxA9 marrow cells, stronger effect = higher value, normalized: vehicle 0, fulvestrant 100.

Integrin beta-1 (Homo sapiens) + Integrin alpha-4 (Homo sapiens), sequence (P05556 whole entry, looked up): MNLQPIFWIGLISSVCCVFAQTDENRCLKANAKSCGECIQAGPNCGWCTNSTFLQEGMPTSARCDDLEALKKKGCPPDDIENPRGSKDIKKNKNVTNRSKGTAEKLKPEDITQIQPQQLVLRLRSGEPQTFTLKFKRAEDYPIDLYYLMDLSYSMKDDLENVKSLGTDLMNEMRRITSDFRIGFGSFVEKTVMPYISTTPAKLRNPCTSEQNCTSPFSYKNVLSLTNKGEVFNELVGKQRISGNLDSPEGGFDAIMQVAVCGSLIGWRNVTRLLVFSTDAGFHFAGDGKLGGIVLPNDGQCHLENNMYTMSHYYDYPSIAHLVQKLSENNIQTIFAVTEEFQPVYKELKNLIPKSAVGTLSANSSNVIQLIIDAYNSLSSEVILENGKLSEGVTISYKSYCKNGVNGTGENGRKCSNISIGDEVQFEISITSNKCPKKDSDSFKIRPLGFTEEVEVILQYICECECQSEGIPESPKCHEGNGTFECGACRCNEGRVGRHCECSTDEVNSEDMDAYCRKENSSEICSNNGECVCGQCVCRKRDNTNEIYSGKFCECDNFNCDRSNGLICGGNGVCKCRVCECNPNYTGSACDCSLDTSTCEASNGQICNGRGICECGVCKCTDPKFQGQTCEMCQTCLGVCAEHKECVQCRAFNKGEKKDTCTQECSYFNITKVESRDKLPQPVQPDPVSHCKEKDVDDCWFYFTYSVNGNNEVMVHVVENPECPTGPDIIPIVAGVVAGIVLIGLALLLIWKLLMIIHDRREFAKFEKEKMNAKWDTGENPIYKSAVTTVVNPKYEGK
Integrin beta-1 (Homo sapiens) + Integrin alpha-4 (Homo sapiens), sequence (P13612 whole entry, looked up): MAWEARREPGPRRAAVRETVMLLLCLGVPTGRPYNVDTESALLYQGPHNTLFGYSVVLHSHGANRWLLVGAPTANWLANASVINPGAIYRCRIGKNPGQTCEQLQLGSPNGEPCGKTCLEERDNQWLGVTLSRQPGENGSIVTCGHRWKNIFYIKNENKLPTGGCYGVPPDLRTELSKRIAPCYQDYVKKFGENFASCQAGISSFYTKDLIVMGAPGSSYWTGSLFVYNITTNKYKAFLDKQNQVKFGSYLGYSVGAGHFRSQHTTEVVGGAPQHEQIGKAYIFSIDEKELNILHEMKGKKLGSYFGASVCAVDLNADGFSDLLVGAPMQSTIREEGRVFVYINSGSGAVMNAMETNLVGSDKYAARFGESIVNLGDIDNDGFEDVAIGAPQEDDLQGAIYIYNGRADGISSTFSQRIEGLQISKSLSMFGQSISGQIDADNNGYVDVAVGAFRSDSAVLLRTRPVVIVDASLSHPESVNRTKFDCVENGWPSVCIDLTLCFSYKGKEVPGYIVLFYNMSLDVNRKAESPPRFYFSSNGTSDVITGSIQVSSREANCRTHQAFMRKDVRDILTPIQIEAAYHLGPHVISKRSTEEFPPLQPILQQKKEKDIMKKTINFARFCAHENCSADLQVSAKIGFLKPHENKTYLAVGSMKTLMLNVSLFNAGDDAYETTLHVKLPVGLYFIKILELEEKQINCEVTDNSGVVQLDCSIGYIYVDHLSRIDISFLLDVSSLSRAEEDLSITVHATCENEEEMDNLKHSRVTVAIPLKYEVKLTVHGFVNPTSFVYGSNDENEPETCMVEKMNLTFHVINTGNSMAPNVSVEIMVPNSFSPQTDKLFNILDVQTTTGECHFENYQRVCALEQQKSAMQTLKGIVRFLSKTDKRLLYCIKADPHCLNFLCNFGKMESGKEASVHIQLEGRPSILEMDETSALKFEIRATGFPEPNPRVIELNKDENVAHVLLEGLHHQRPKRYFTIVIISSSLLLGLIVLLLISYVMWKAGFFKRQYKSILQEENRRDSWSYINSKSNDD
Beta-adrenergic receptor kinase 1 (Homo sapiens), sequence (P25098 whole entry, looked up): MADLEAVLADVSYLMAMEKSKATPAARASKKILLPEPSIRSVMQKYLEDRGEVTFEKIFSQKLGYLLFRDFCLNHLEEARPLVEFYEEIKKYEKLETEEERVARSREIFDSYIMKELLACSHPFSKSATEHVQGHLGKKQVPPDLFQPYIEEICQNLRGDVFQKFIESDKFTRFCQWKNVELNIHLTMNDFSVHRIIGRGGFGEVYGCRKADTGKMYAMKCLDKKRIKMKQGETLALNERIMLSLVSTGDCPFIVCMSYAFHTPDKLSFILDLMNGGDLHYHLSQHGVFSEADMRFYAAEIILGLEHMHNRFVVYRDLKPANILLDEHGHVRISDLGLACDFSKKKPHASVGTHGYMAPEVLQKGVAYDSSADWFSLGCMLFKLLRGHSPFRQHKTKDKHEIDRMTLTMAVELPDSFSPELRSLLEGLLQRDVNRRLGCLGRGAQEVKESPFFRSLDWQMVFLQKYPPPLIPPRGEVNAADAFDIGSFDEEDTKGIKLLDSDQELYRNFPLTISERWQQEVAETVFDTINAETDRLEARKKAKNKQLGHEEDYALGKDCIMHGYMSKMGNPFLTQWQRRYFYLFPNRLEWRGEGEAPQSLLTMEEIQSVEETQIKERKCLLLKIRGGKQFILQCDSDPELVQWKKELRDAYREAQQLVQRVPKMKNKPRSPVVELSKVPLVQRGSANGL
Beta-2 adrenergic receptor (Homo sapiens), sequence (P07550 whole entry, looked up): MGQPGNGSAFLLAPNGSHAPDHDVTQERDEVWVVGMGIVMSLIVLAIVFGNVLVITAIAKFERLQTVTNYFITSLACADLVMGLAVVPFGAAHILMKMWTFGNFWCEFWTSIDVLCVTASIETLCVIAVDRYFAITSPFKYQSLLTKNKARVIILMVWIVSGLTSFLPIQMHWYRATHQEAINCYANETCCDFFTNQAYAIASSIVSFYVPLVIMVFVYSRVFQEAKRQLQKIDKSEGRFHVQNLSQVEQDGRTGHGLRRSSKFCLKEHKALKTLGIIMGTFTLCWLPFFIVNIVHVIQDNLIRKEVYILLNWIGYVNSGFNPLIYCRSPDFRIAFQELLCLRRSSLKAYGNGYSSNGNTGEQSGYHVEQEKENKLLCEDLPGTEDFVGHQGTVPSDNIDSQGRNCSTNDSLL
AP-2 complex subunit beta (Homo sapiens), sequence (P63010 whole entry, looked up, the tested form may be a part, one chain of several): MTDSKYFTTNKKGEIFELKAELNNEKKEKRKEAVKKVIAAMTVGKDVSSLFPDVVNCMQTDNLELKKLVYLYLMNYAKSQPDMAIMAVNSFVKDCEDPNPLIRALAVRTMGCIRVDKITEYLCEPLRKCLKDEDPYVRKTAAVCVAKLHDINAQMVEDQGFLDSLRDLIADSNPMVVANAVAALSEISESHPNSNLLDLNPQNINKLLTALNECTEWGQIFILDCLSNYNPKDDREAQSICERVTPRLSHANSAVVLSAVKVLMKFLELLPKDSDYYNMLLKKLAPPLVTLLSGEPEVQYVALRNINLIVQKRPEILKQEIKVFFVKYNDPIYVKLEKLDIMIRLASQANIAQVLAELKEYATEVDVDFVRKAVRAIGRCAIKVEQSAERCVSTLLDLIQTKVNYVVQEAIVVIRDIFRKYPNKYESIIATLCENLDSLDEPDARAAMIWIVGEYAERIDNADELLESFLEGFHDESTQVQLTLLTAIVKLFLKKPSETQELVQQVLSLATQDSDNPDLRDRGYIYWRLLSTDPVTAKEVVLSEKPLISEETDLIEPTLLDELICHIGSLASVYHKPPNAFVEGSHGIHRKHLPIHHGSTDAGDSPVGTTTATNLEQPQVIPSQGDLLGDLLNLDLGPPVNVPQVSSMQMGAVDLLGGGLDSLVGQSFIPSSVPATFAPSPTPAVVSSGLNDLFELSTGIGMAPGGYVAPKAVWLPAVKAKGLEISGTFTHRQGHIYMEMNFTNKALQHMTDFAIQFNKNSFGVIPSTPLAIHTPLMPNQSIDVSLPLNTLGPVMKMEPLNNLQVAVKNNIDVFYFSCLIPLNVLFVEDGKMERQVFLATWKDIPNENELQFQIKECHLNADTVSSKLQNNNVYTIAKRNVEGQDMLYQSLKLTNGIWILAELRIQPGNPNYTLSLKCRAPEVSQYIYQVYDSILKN

The inhibition is the change of the read-out against control, counted positive when it falls. On to `Cc1ccc(/C=N/Nc2nc(C(C)(C)C)cs2)o1`, for which the percent of DMSO control GFP in test [1] was 103% (inactive). The GFP response vs DMSO in [2] was 106% (inactive); in test [4] it was 98.2% (inactive). The percent response of DMSO control in [3] was 95.8% (inactive). The GFP response, % of DMSO in test [5] was 97.8% (inactive). The same compound yielded a double positive events in test [6] of 69.4%. In addition, the vesicle binding response in [6] is 302% (inactive). The inhibition in test [7] is 17.3% (inactive); in test [11], -1.54% (inactive); in [15] it was 114% (active). Further, the superoxide response (% of plate) in [8] is 80.8% (inactive). Also, in test [9], the aptamer binding inhibition was 5% (inactive). Further, the response in [10] was 4.35% (inactive); in test [12], 6.19% (inactive). In addition, the binding (% of control) in [13] was 102% (inactive). In addition, the efflux inhibition (fraction of control) in [14] was 0.51 (active). Besides, in test [16], the differentiation response was 7.2% (inactive).

As for `CC(=O)NC(Cc1ccccc1)C(=O)OCC(=O)c1ccccc1` (stereo not given), in test [1], the percent of DMSO control GFP is 96% (inactive). Further, the GFP response vs DMSO was 102% (inactive) in [2] and 106% (inactive) in [4]. The percent response of DMSO control in test [3] is 88.6% (inactive). In addition, the GFP response, % of DMSO in test [5] is 100% (inactive). Moreover, the double positive events in test [6] amounted to 65.2%. Moreover, the vesicle binding response in [6] was 144% (inactive). In addition, the inhibition in [7] was 9.1% (inactive); in test [11], 9.32% (inactive); in test [15], 6% (inactive). In [8], the superoxide response (% of plate) was 111% (inactive). In test [9], the aptamer binding inhibition was 3% (inactive). In addition, the response in [10] is -9.61% (inactive); in test [12] it was 3.98% (inactive). For the same compound, the binding (% of control) in test [13] was 105% (inactive). In addition, in test [14], the efflux inhibition (fraction of control) is 0 (inactive). In test [16], the differentiation response is -21.7% (inactive).

In the case of `NCc1ccccc1COc1ccccc1`, the percent of DMSO control GFP in [1] is 105% (inactive). The GFP response vs DMSO is 109% (inactive) in [2] and 117% (inactive) in test [4]. Also, the percent response of DMSO control in test [3] is 102% (inactive). In addition, in [5], the GFP response, % of DMSO is 111% (inactive). The same compound yielded a double positive events in test [6] of 62.7%. The vesicle binding response in test [6] is 179% (inactive). In addition, the inhibition was 2.3% (inactive) in [7], 57% (active) in test [11] and 6% (inactive) in test [15]. The superoxide response (% of plate) in test [8] was 96.7% (inactive). Moreover, the aptamer binding inhibition in [9] was 0% (inactive). Moreover, the results for the response in test [10] and in test [12] were 4.62% (inactive) and -3.28% (inactive), respectively. Moreover, in test [13], the binding (% of control) is 98% (inactive). Besides, the efflux inhibition (fraction of control) in test [14] was 0.05 (inactive). Further, the differentiation response in test [16] is -15.2% (inactive).

On to `Cc1ccccc1C(=O)Oc1ccc(Sc2ccc(O)cc2)cc1`, for which, in [1], the percent of DMSO control GFP was 103% (inactive). Besides, the figures for the GFP response vs DMSO in [2] and in [4] were 99.3% (inactive) and 113% (inactive), respectively. In [3], the percent response of DMSO control was 100% (inactive). In addition, the GFP response, % of DMSO in test [5] was 100% (inactive). Further, in [6], the double positive events was determined as 62.4%. Besides, the vesicle binding response in test [6] was 255% (inactive). Also, the results for the inhibition in test [7], in test [11] and in [15] were 0.58% (inactive), -5.67% (inactive) and -7% (inactive), respectively. For the same compound, the superoxide response (% of plate) in test [8] was 94.1% (inactive). Besides, the aptamer binding inhibition in test [9] was 0% (inactive). Besides, the response in test [10] is -4.72% (inactive); in test [12], 1.54% (inactive). Further, the binding (% of control) in [13] was 97.6% (inactive). In addition, in test [14], the efflux inhibition (fraction of control) is 0.02 (inactive). Besides, the differentiation response in test [16] is -1.71% (inactive).

`O=C(O)[C@@H](O)c1ccccc1`: the percent of DMSO control GFP in test [1] is 102% (inactive). Besides, the GFP response vs DMSO in test [2] is 106% (inactive); in test [4] it was 121% (inactive). In addition, the percent response of DMSO control in test [3] is 102% (inactive). The GFP response, % of DMSO in test [5] is 120% (inactive). For the same compound, in test [6], the double positive events worked out at 62%. Further, the vesicle binding response in test [6] is 168% (inactive). Further, the inhibition was 16.8% (inactive) in test [7], 10.1% (inactive) in test [11] and 3% (inactive) in [15]. For the same compound, the superoxide response (% of plate) in test [8] was 97% (inactive). Moreover, the aptamer binding inhibition in test [9] is 3% (inactive). Moreover, the figures for the response in [10] and in test [12] were -22.9% (inactive) and -0.22% (inactive), respectively. Further, in [13], the binding (% of control) is 106% (inactive). Besides, in test [14], the efflux inhibition (fraction of control) was -0.04 (inactive). Also, the differentiation response in [16] was -11.9% (inactive).

The record behind these values is PubChem BioAssay.
